# Measurements published in PubChem BioAssay.
# The source made the active and inactive calls. Unless noted, the rule behind the calls is not given here.
# How the values were obtained:
# [1] = test system: XIP peptide (Xip251-270) binding; assay: XIP fragment 251-270 binding compounds – biochemical, small-molecule microarray, fluorescence 635/667 nm, 0.1 µg/mL protein, primary screen (AID 1182); details: fluorescent protein binding, 635 nm, higher = more signal, called active from +8 up or from −8 down
# XIP peptide (Xip251-270) = assay: compounds binding XIP fragment 251-270 – biochemical, small-molecule microarray, fluorescence 635/667 nm, 0.5 µg/mL protein, primary screen (AID 1183); details: fluorescence 635 nm, higher = more signal
# [2] = blood-stage malaria parasite viability loss – strain 3D7, DAPI fluorescence, 100 nL, primary screen (AID 1184);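 note: parasites grown inside human red blood cells in medium with human serum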; details: P. falciparum 3D7 growth, 3 d, higher = more signal
# [3] = molecular target: Homeobox protein Hox-A13 (Mus musculus) (UniProt Q62424); assay: disruptors of Hoxa13 oligonucleotide interaction – biochemical, fluorescence polarization, labeled oligonucleotide, primary screen (AID 1185); details: Hoxa13:DNA binding, 15 min, higher = more signal, called active from +8 up or from −8 down
# [4] = blockers of DNA damage checkpoint Chk1 activation – imaging, HeLa, hydroxyurea, phospho-Chk1 antibody, percent positive cells, primary screen (AID 1186); details: hydroxyurea-induced phospho-Chk1 immunofluorescence imaging, higher = more signal
# [5] = blockers of DNA damage checkpoint Chk1 activation – imaging, HeLa, hydroxyurea, phospho-Chk1 nuclear intensity, primary screen (AID 1187); details: hydroxyurea-induced phospho-Chk1 immunofluorescence imaging, higher = more signal
# Homeobox protein Hox-A13 (Mus musculus), sequence (Q62424 whole entry, looked up): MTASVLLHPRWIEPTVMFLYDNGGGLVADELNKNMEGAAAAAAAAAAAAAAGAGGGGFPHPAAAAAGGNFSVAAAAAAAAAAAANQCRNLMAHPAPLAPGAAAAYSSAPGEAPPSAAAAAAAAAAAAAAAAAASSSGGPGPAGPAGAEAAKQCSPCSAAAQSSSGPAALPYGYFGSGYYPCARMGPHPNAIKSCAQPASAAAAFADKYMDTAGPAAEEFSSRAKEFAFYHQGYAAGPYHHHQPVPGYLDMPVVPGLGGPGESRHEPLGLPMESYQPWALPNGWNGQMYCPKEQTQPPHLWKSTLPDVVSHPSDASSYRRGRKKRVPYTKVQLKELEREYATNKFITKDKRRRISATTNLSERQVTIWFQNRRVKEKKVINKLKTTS
Compound,composite z-score [1],composite z-score (XIP peptide (Xip251-270)),z-score [2],z-score [3],z-score [4],z-score [5]
COCCOC(=O)N1C(=O)[C@@]2(c3cc(C#CCCO)ccc31)[C@H](c1ccccc1OCCO)N1[C@H](c3ccccc3)[C@H](c3ccccc3)OC(=O)[C@H]1[C@@H]2C(=O)N1CCN(c2ncccn2)CC1,0.377 (inactive),0.783,-1.89,-1.16 (inactive),-0.0825 (inactive),-0.157 (inactive)
Cc1ccc(S[C@]2(C(=O)NCc3ccccc3)CC(=O)N(Cc3ccccc3Cl)[C@@H]2c2ccc(CO)cc2I)cc1,0.935 (inactive),0.348,-0.496,-1.91 (inactive),0.0452 (inactive),0.0687 (inactive)
CCOC(=O)C1=C[C@@H](C(C)C)N(S(=O)(=O)c2ccc(C)cc2)[C@H]1c1ccc(C(C)C)cc1,0.306 (inactive),-0.109,-1.46,-0.549 (inactive),0.25 (inactive),0.478 (inactive)
CCOC(=O)C[C@H]1[C@H](OC(=O)c2ccc(-c3ccccc3)cc2)[C@@H](NC(=O)c2ccc(-c3ccccc3)cc2)c2cc(OCCCO)ccc2N1C(=O)Cc1ccc(OC)cc1,-0.548 (inactive),-0.057,0.555,-1.54 (inactive),-0.0323 (inactive),0.107 (inactive)
CC(C)(C)N1CC=CC23O[C@@H]4C=CCOC(=O)[C@@H]4[C@H]2C(=O)N(CCCCCO)[C@@H]3C1=O (stereo partly drawn),0.295 (inactive),-1.13,-0.366,-4.43 (inactive),0.241 (inactive),-0.459 (inactive)
CC1CC/C=C\[C@H]2OC34C=CCN(Cc5ccccc5)C(=O)[C@H]3N(CCCCCO)C(=O)[C@@H]4C2C(=O)O1 (stereo partly drawn),-0.0864 (inactive),0.525,1.65,-5.11 (inactive),-0.0458 (inactive),-0.0669 (inactive)
O=C1O[C@@H](c2ccccc2)[C@@H](c2ccccc2)N2[C@@H](c3ccc(OCCO)cc3)[C@]3(C(=O)Nc4ccccc43)[C@@H](C(=O)Nc3nc4ccccc4s3)[C@H]12,0.615 (inactive),0.841,-0.161,2.18 (inactive),-0.469 (inactive),-0.781 (inactive)
CC(C)=CCCC(C)=CC(O)C1C=CC2C(=O)N(c3ccccc3)C(=O)C2N1Nc1ccccc1 (stereo not drawn),0.634 (inactive),0.828,-0.168,-3.67 (inactive),0.881 (inactive),0.352 (inactive)
[N-]=[N+]=NCc1ccccc1C[C@]1(C(=O)NCC(O)CO)N=C(c2ccc(OCCCO)cc2)O[C@H]1c1ccccc1N=[N+]=[N-] (stereo partly drawn),-0.188 (inactive),0.0926,-2.25,-3.25 (inactive),-0.985 (inactive),-1.52 (inactive)
COCCCNC(=O)[C@@]1(C)c2ccccc2C(=O)N(Cc2cc(C(F)(F)F)cc(C(F)(F)F)c2)[C@H]1c1ccc(CO)cc1,0.707 (inactive),0.875,-0.577,-3.6 (inactive),-0.385 (inactive),0.0021 (inactive)
C=CC[C@@]1(C(=O)NCC(O)CO)N=C(c2ccc(OCCCO)cc2)O[C@@H]1c1ccccc1N=[N+]=[N-] (stereo partly drawn),1.06 (inactive),0.885,-1.84,-3.62 (inactive),-0.0138 (inactive),0.107 (inactive)
COC(=O)c1ccc(C23CC2(C(NP(=O)(c2ccccc2)c2ccccc2)c2ccccc2)C3)cc1 (stereo not drawn),0.946 (inactive),0.474,-1.35,-3.76 (inactive),-1.54 (inactive),-1.34 (inactive)
O=C1O[C@@H](c2ccccc2)[C@@H](c2ccccc2)N2[C@@H](c3ccc(O)cc3)[C@]3(C(=O)Nc4ccc(C#CC5(O)CCCCCC5)cc43)[C@@H](C(=O)N3CCCCCCC3)[C@H]12,1.51 (inactive),0.855,-0.667,1.7 (inactive),-0.129 (inactive),-0.0414 (inactive)
COC(=O)C(CC#Cc1ccc2c(c1)[C@]1(C(=O)N2)[C@H](C(=O)NC[C@H](O)c2ccccc2)[C@H]2C(=O)O[C@H](c3ccccc3)[C@H](c3ccccc3)N2[C@@H]1c1ccc(OCCO)cc1)C(=O)OC,0.518 (inactive),0.736,-2.15,-2.24 (inactive),-0.0625 (inactive),-0.136 (inactive)
COc1cc2c(cc1OC)CN(C(=O)[C@@H]1[C@H]3C(=O)O[C@H](c4ccccc4)[C@H](c4ccccc4)N3[C@H](c3ccccc3OCCO)[C@@]13C(=O)Nc1ccc(C#CCNC(N)=O)cc13)CC2,0.12 (inactive),0.811,-2.17,2.09 (inactive),-0.229 (inactive),-0.232 (inactive)
CCOC(=O)[C@H]1C[C@H]2O[C@@]23C[C@H]1C(=O)N1CCCC1[C@@H]3O[Si](C)(C)C(C)(C)C (stereo partly drawn),-0.0593 (inactive),-0.829,-0.329,-5.3 (inactive),-0.0084 (inactive),-0.115 (inactive)
CN1C(=O)C2C=CC(C(O)c3ccccn3)N(Nc3ccccc3)C2C1=O (stereo not drawn),0.632 (inactive),0.325,0.0014,-7.19 (inactive),-0.827 (inactive),-1.12 (inactive)
C#CCN(C(/C=C/c1ccccc1)CO)C(C(=O)O)c1ccccc1 (stereo not drawn),0.194 (inactive),-0.722,-2.23,0.9 (inactive),0.301 (inactive),0.353 (inactive)
COc1ccc(CCNC(=O)[C@@]2(c3ccc([N+](=O)[O-])cc3)CC(=O)N(CC34CC5CC(CC(C5)C3)C4)[C@@H]2c2ccc(CO)cc2)cc1,0.349 (inactive),0.735,-1.79,-2.31 (inactive),-0.42 (inactive),-0.458 (inactive)
N#Cc1ccc(NN2C(C(O)c3cccs3)C=CC3C(=O)N(c4ccccc4)C(=O)C32)cc1 (stereo not drawn),0.529 (inactive),0.477,0.407,-2.34 (inactive),0.0213 (inactive),-0.548 (inactive)
O=c1cccc(C=Cc2ccccc2)o1,-0.707 (inactive),-0.764,-0.907,-0.516 (inactive),-0.0971 (inactive),-0.0437 (inactive)
COc1ccc(C#Cc2ccc3c(c2)[C@]2(C(=O)N3)[C@H](C(=O)NC[C@H](O)c3ccccc3)[C@H]3C(=O)O[C@H](c4ccccc4)[C@H](c4ccccc4)N3[C@@H]2c2ccc(OCCO)cc2)cc1,-0.0969 (inactive),0.715,-1.06,-0.878 (inactive),0.63 (inactive),0.886 (inactive)

Compound,composite z-score [1],composite z-score (XIP peptide (Xip251-270)),z-score [2],z-score [3],z-score [4],z-score [5]
CC1=C2[C@@H](CCc3ccccc3)OB(O)C[C@@H]2n2c(=O)n(-c3ccccc3)c(=O)n2C1,-0.105 (inactive),0.777,1.65,-5.44 (inactive),-0.0397 (inactive),0.208 (inactive)
[N-]=[N+]=NCc1ccccc1C[C@@]1(C(=O)N2CCOCC2)N=C(c2ccc(OCCCO)cc2)O[C@@H]1c1ccccc1CN=[N+]=[N-],1.16 (inactive),0.788,-2.36,0.223 (inactive),-0.544 (inactive),-0.629 (inactive)
N#Cc1ccc(NN2C(C(O)c3ccc([N+](=O)[O-])cc3)C=CC3C(=O)N(c4ccccc4)C(=O)C32)cc1 (stereo not drawn),0.311 (inactive),0.807,0.272,-4.27 (inactive),0.446 (inactive),0.5 (inactive)
NC(=O)NCC#Cc1ccc2c(c1)[C@]1(C(=O)N2)[C@H](C(=O)N2CCCCCCC2)[C@H]2C(=O)O[C@H](c3ccccc3)[C@H](c3ccccc3)N2[C@@H]1c1ccc(OCCO)cc1,0.98 (inactive),0.246,-0.922,-15.8 (active),0.109 (inactive),0.309 (inactive)
Cc1ccc(S[C@]2(C(=O)NCc3ccccc3)CC(=O)N(Cc3ccccc3)[C@@H]2c2ccc(CO)cc2)cc1,0.824 (inactive),0.849,0.101,-2.39 (inactive),-0.0397 (inactive),0.377 (inactive)
COCCOC(=O)N1C(=O)[C@@]2(c3cc(C#CCC(C(=O)OC)C(=O)OC)ccc31)[C@H](c1ccccc1OCCO)N1[C@H](c3ccccc3)[C@H](c3ccccc3)OC(=O)[C@H]1[C@@H]2C(N)=O,0.547 (inactive),0.827,-2.07,-1.36 (inactive),-0.192 (inactive),-0.0971 (inactive)
O=C1O[C@@H](c2ccccc2)[C@@H](c2ccccc2)N2[C@@H](c3ccccc3OCCO)[C@]3(C(=O)Nc4ccc(C#CC5(O)CCCCCC5)cc43)[C@@H](C(=O)Nc3nc4ccccc4s3)[C@H]12,0.0985 (inactive),0.626,-2.16,2.1 (inactive),0.329 (inactive),0.288 (inactive)
CO[C@H]1O[C@H](CO)[C@@H](OC(=O)Nc2ccc(Oc3ccccc3)cc2)[C@H](OC(=O)Nc2ccccc2)[C@H]1OC(=O)Nc1ccccc1,1.21 (inactive),0.916,-2.21,-1.38 (inactive),-0.444 (inactive),-0.307 (inactive)
CC(C)N1C(=O)c2ccccc2[C@@H](C(=O)NCCCN(C)C)[C@@H]1c1ccc(CO)cc1,-0.361 (inactive),-0.428,-1.26,-2.54 (inactive),-0.0028 (inactive),-0.321 (inactive)
O=C1C2C=CC(C(O)c3ccc(B(O)O)cc3)N(Nc3ccccc3)C2C(=O)N1c1ccccc1 (stereo not drawn),0.158 (inactive),-0.197,-0.545,-3.99 (inactive),-0.149 (inactive),-0.329 (inactive)
C=CC[C@]1(C(=O)N2CCOCC2)N=C(c2ccc(OCCCO)cc2)O[C@H]1c1ccccc1,0.661 (inactive),0.362,-0.887,-6.82 (inactive),-0.274 (inactive),-0.217 (inactive)
CS(=O)(=O)CCOC(=O)C1=CC(c2ccc(CO)cc2)=CC(C2CC2)N(Cc2cc3c(cc2Br)OCO3)C=C1C(=O)OCCS(C)(=O)=O (stereo not drawn),0.0295 (inactive),0.639,-2.58,-2.94 (inactive),-0.572 (inactive),-0.534 (inactive)
O=C(O)[C@@]1(Cc2ccccc2)N=C(c2ccc(OCCCO)cc2)O[C@H]1c1ccccc1,0.213 (inactive),0.427,0.653,-5.03 (inactive),-0.294 (inactive),-0.224 (inactive)
O=C1C2C=CC(C(O)c3cccs3)N(Nc3ccccc3F)C2C(=O)N1c1ccccc1 (stereo not drawn),-0.238 (inactive),0.111,0.669,-4.17 (inactive),-0.143 (inactive),-0.299 (inactive)
C=CCC(OC(C)=O)[C@@H]1[C@@H](N(Cc2cccc3ccccc23)C(=O)c2ccc(C)cc2)c2cc(OCCCO)ccc2N1C(=O)Cc1ccc(OC)cc1 (stereo partly drawn),-0.262 (inactive),-0.241,-0.805,-0.287 (inactive),-0.446 (inactive),-0.126 (inactive)
COCCOC(=O)N1C(=O)[C@@]2(c3cc(C#CCNC(N)=O)ccc31)[C@H](c1ccc(O)cc1)N1[C@H](c3ccccc3)[C@H](c3ccccc3)OC(=O)[C@H]1[C@@H]2C(=O)Nc1nc2ccccc2s1,-0.236 (inactive),-0.132,0.0446,-0.523 (inactive),-0.373 (inactive),-0.669 (inactive)
CCN(CC)c1ccc(N2CC=CC34O[C@@H]5C=CCCOC(=O)C5[C@H]3C(=O)N(CCCCCO)[C@@H]4C2=O)cc1 (stereo partly drawn),0.235 (inactive),-0.782,0.315,-5.22 (inactive),0.234 (inactive),0.711 (inactive)
CCN(CC)c1ccc(N2CC=CC34O[C@@H]5/C=C\CCCOC(=O)C5[C@H]3C(=O)N(C(CO)C(C)C)[C@@H]4C2=O)cc1 (stereo partly drawn),1.05 (inactive),0.559,0.604,-6.07 (inactive),0.169 (inactive),-0.0477 (inactive)
CN(C)CCCCCCNC(=O)[C@H]1C[C@H]2C(=O)N[C@@H](CCCCN)C(=O)N2[C@H]1c1ccc(O)cc1,5.07 (inactive),0.937,-0.511,-0.281 (inactive),-0.111 (inactive),0.501 (inactive)
O=C1N(CCS(=O)(=O)c2ccccc2)Cc2ccccc2[C@H]2OC(c3ccc(OCCCO)cc3)=N[C@@]12CCS(=O)(=O)c1ccccc1,2.05 (inactive),0.81,-2.09,-0.483 (inactive),-0.44 (inactive),-0.346 (inactive)
COc1ccc([Si](C)(C)[C@H]2[C@H](CCn3cc(CCO)nn3)O[C@@]3(C(=O)N(Cc4ccc(N5CCOC5=O)cc4)c4ccccc43)[C@@H]2C)cc1,0.523 (inactive),0.866,-2.38,-4.22 (inactive),-1.11 (inactive),-0.744 (inactive)
